Results: PubChem BioAssay (NCATS)
Results filed as inconclusive are left out. Values without a mark were called inactive. The call rests on the fitted dose curve; in most records, active means well fitted inhibition curve with a large enough effect; inconclusive means small, poorly fitted or top-dose-only effect; inactive means no such curve, though single readings can be large or run the other way.

biological target: Cytochrome P450 3A7 (Homo sapiens) (UniProt P24462); experiment: Cytochrome P450 family 3 subfamily A member 7 (CYP3A7) small molecule antagonists: luciferase biochemical qHTS assay (AID 1963596); conditions: P450-Glo CYP3A7 enzyme luminescence, 1 h; series mostly up to 57.4 µM; activity change, negative = inhibition: at the top concentration; further: nearly all actives have a fitted effect of over 40% in size
Sequence (P24462 whole entry, looked up): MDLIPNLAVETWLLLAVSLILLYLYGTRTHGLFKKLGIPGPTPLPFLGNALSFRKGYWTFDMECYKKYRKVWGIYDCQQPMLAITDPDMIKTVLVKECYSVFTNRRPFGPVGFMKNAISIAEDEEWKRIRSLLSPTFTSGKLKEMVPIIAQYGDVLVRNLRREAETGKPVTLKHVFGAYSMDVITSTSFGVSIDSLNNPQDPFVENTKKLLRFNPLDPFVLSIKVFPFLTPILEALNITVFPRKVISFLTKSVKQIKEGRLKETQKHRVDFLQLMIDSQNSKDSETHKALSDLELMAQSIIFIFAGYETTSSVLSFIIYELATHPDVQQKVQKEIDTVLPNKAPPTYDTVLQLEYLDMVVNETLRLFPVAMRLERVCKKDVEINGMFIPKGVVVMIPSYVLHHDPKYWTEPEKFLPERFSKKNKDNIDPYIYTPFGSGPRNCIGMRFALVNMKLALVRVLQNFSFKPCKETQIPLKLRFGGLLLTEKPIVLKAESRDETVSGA
How it was run: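 Biochemical CYP3A7 activity measured with P450-Glo system: luciferin formed from proluciferin substrate in NADPH-driven reaction (1 h, room temperature) after 10 min compound preincubation. Signal in relative luminescence units.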
On the % scale 0 is the no-effect control and ±100 the full control effect.

Row | Compound | activity change, negative = inhibition
1 | CN1C2CCC1CC(OC(=O)N1Cc3ccccc3NC1=O)C2 (centres undefined) | -5.75%
2 | O=C(N1CCOCC1)N1CCN(c2ccc(Cl)cc2)CC1 | -0.0009%
3 | CC(=O)OC1C[C@H](O[C@@H]2C(O)C[C@H](O[C@@H]3C(O)C[C@@H](OC4CC[C@]5(C)C(CCC6C5CC(O)[C@@]5(C)C(C7=CC(=O)OC7)CC[C@@]65O)C4)OC3C)OC2C)O[C@H](C)[C@H]1O[C@H]1OC(CO)C(O)C(O)C1O (some centres undefined) | -5.82%
4 | C[C@]12CC[C@H]3[C@@H](CC=C4C[C@@H](O)CC[C@@]43C)[C@@H]1CC[C@@H]2O | -9.76%
5 | O=C(N[C@@H]1N=C(c2ccccc2F)c2cccc3c2N(CC3)C1=O)c1cc2ccccc2[nH]1 | -18.9%
6 | CNC(C)[C@@H](O)c1ccc(O)cc1 (some centres undefined) | -1.25%
7 | CC(C)(N)Cc1ccccc1 | -9.67%
8 | C=CCC1(CC(C)C)C(=O)NC(=O)NC1=O | -13.3%
9 | Cc1ccccc1CN1CCC(N2CCC(n3c(=O)[nH]c4ccccc43)CC2)CC1 | -22.3%
10 | CCCCNC(C)(C)[P+](=O)O | 4.24%
11 | CC(Cc1ccccc1)NC=O (centres undefined) | -1.41%
12 | COc1ccc(OC)c(C(O)C(C)N)c1 (centres undefined) | 2.75%
13 | COc1cc(N2CCN(C)CC2)ccc1N | -30.7%
14 | CCCCc1ccc(C(=O)O)nc1 | -0.905%
15 | N#Cc1cn([C@@H]2O[C@H](CO)[C@H](O)[C@@H]2O)c2ncnc(N)c12 | -12.3%
16 | c1ccc([C@@H]2C[C@H]2NC2CCNCC2)cc1 | -28.7%
17 | CCNCC(O)c1cccc(O)c1 (centres undefined) | 5.1%
18 | COC(=O)c1ccccc1C(=O)OC | 0.312%
19 | CCOC(=O)c1ccccc1C(=O)OCC | -6.77%
20 | CN(Cc1cccc(-c2ccncc2)c1)C(=O)Oc1ccc(-c2ccc(C(N)=O)cc2)cc1 | 0%

Row | Compound | activity change, negative = inhibition
21 | CCC(C(N)=O)N1CCCC1=O (centres undefined) | 7.55%
22 | NCCS[As](SCCN)c1ccc(Nc2nc(N)nc(N)n2)cc1 | -10.3%
23 | CCCCCCCCOC(=O)c1ccccc1C(=O)OCCCCCCCC | -25.2%
24 | Cc1c(Cl)cccc1S(=O)(=O)Nc1nc(CC(=O)N2CCN(C)CC2)cs1 | -29.7%
25 | CCNC(C)Cc1cccc(C(F)(F)F)c1 (centres undefined) | -17.4%
26 | O=[As]O[As]=O (centres undefined) | 5.3%
27 | OCCCCC#Cc1cncc(OC[C@@H]2CCN2)c1 | -16%
28 | CCN(CC)N(O)N=O | -0.176%
29 | CCCCCCn1c(=O)c(C(=O)Nc2ccc(C(=O)OCCC)cc2)c(O)c2ccccc21 | 0.937%
30 | CN(C)CCc1c[nH]c2ccc(CN3CCN(C)S3(=O)=O)cc12 | -17.9%
31 | CCCCCn1cc(C(=O)c2cccc3ccccc23)c2ccccc21 | -21.9%
32 | NC(=O)CN1CCCC1=O | 17.1%
33 | CC(=O)NCCCOc1ccc(C(=O)N2CCC(N3C(=O)CCc4ccccc43)CC2)cc1 | 0%
34 | N#Cc1ccc([C@H]2CCCC[C@H]2O)cc1C(F)(F)F | -12.7%
35 | CCCCNCC(O)c1ccc(O)cc1 (centres undefined) | 2.31%
36 | C[C@H](NC(=O)Cc1cc(F)cc(F)c1)C(=O)N[C@@H]1N=C(c2ccccc2)c2ccccc2N(C)C1=O | 9.26%
37 | COc1ccsc1CNCC[C@@]1(c2ccccn2)CCOC2(CCCC2)C1 | -2.82%
38 | NCCCCCNC1(c2ccccc2)CCCCC1 | -3.08%
39 | CCOc1cc(C=O)ccc1O | -14.2%
